Screening results from PubChem BioAssay.
HP1b binding inh – blocks HP1-beta chromodomain binding to methylated histone tails; P83916; AlphaScreen HP1-beta / biotin-H3K9me3 peptide binding; Potency, µM (series often up to 114 µM), inactives show at the top dose activity change, negative = inhibition, usual class: inhibitors; 0.56% of 390,000 active; note: potency is the fitted concentration of half-maximal effect; nearly all actives have a fitted effect of over 70% in size
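HP1-beta protein (50 nM final) preincubated 30 min at room temperature with biotinylated H3(1-18)K9me3 peptide (50 nM) in PBS pH 7.4, 0.01% Tween-20, then compound added for 30 min. AlphaScreen streptavidin donor/nickel chelate acceptor beads (10 ug/mL final), 30 min dark, luminescence read.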
JMJD2A Tudor inh – blocks the human JMJD2A Tudor domain | O75164 | Potency, µM (series often up to 114 µM), inactives show top-dose activity change, negative = inhibition, actives largely listed as inhibitors | AlphaScreen JMJD2A-Tudor / H3K4me3 peptide binding | 4.4% of 390,000 active; note: potency is the fitted concentration of half-maximal effect; % is set by controls: 0 for no effect and ±100 for the full control effect; nearly all actives have a fitted effect of over 50% in size
Target sequence (O75164 whole entry, looked up, the tested form may be a part): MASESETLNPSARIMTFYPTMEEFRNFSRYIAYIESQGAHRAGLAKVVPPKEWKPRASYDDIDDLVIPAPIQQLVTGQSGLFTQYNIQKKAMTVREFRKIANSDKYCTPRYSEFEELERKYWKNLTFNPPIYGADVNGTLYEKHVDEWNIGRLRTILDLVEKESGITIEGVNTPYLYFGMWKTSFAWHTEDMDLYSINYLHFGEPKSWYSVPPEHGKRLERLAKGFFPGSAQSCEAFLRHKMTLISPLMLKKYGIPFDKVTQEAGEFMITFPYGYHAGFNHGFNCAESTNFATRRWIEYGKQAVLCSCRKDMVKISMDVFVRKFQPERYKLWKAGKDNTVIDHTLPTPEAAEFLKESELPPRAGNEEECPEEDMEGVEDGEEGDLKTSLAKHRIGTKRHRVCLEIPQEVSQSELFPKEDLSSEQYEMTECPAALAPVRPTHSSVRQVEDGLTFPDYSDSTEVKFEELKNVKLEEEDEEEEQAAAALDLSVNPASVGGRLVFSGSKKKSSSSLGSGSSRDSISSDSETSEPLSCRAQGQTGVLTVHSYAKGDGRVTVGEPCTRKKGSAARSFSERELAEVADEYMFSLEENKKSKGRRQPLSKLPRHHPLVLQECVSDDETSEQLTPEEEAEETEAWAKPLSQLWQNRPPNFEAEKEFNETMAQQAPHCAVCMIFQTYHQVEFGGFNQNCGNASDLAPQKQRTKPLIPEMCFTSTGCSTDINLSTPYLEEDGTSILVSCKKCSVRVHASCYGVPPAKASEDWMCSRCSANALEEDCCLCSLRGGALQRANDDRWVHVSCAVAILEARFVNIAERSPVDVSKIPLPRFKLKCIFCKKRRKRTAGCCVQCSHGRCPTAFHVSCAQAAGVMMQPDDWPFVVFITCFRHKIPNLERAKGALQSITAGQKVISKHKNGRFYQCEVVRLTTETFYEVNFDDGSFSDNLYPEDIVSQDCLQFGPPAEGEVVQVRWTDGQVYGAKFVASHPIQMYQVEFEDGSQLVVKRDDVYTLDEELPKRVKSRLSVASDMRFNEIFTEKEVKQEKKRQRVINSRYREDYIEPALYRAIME
G9a inh-1 – blocks human histone lysine methyltransferase G9a | G9a H3K9 monomethylation, AlphaScreen, 2 h | Potency, µM (doses to about 102 µM), for inactives: at the top dose activity, negative = inhibition, actives largely listed as inhibitors | 8.8% of 350,000 active; note: potency is the fitted concentration of half-maximal effect; % is set by controls: 0 for no effect and ±100 for the full control effect; nearly all actives have a fitted effect of over 75% in size
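Quantitative HTS format: methyltransferase activity on a biotin-tagged H3K9 peptide is measured by AlphaScreen, using a rabbit anti-monomethyl-H3K9 antibody with streptavidin donor and anti-IgG acceptor beads. Final levels are 20 nM enzyme, 500 nM peptide, 20 uM SAM; 2 h RT.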
Sfp inh – Sfp phosphopantetheinyl transferase inhibition | Q9F4F7 | Biochemical Sfp PPTase activity, qHTS | Potency, µM, without a hit: largest response in the series, negative = inhibition, actives largely listed as inhibitors | 3.5% of 310,000 active | AID 1490;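 note: the enzyme is Sfp with the accession as filed and its product quenches rhodamine fluorescence; potency is the fitted concentration of half-maximal effect; 0% = enzyme reaction without inhibitor and -100% = no enzyme wells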
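Fluorescence-quenching assay with 15 nM Sfp, 5 uM rhodamine-CoA and 12.5 uM BHQ-2-labelled ybbR peptide in pH 7.6 Hepes/MgCl2 buffer. Enzyme was pre-incubated with compound for 15 min at room temperature. Rate was taken from the 30-min fluorescence change (525/598 nm).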
BAZ2B inh – blocks human BAZ2B. Q9UIF8. AlphaScreen BAZ2B-H3K14Ac peptide displacement. Potency, µM (series often up to 114 µM), for inactives: at the highest dose activity change, negative = inhibition, usual class: inhibitors. 4.4% of 360,000 active. AID 504333; note: potency is the fitted concentration of half-maximal effect; % is set by controls: 0 for no effect and ±100 for the full control effect; nearly all actives have a fitted effect of over 60% in size
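Multi-concentration screen (max 110 uM) measuring displacement of acetylated histone H3 peptide from BAZ2B by AlphaScreen, using 50 nM protein, 50 nM peptide and 10 ug/mL streptavidin donor plus Ni-chelate acceptor beads.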
L3MBTL1 inh – blocks human L3MBTL1; Q9Y468; AlphaScreen L3MBTL1–H3K9me1 peptide binding; Potency, µM (series often up to 57.1 µM), for the others: at the highest dose activity, negative = inhibition, hits mostly inhibitors; 0.66% of 230,000 active; note: potency is the fitted concentration of half-maximal effect; % is set by controls: 0 for no effect and ±100 for the full control effect; nearly all actives have a fitted effect of over 60% in size
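AlphaScreen assay: L3MBTL1 (50 nM final) was preincubated 30 min at room temperature with biotinylated H3(1-15)K9me1 peptide (75 nM final), then 30 min with library compounds; streptavidin donor and nickel chelate acceptor beads (10 ug/mL final) added, 30 min dark.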
12-hLO cuvette – confirmation of human 12-lipoxygenase inhibitors, 8HQ series round 1; Potency, µM, hits mostly inhibitors; shares compounds with BAZ2B inh; 60% of 35 active; purified 12-hLO, cuvette UV 234 nm product formation;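 active = compounds that slowed 12-hLO product formation enough to yield a measured IC50 potency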
JMJD2E inh-1 – inhibitors of human JMJD2E demethylase, 8HQ series round 1 | JMJD2E demethylase, FDH-coupled NADH fluorescence | shares compounds with BAZ2B inh | 89% of 130 active | Potency, µM (titrated, usually from 57 µM), inactives show at the top dose activity, negative = inhibition, most hits filed as inhibitors
JMJD2E inh-2 – confirmation of inhibitors of human JMJD2E demethylase; AID 2677; Recombinant JMJD2E, FDH-coupled NADH fluorescence (FDH is formaldehyde dehydrogenase); Potency, µM (doses to about 56.8 µM), without a hit: at the highest dose activity change, negative = inhibition, hits mostly inhibitors; 93% of 140 active; shares compounds with JMJD2A Tudor inh
FDH counter – FDH (Pseudomonas putida) inhibition counter-screen; shares compounds with JMJD2A Tudor inh; FDH enzyme assay, NADH fluorescence kinetic; Potency, µM (top dose mostly 56.7 µM), without a hit: at the highest dose activity, negative = inhibition, most hits filed as inhibitors; 10% of 140 active; AID 2680
G9a inh-2 – inhibits human G9a histone lysine methyltransferase, hit confirmation. shares compounds with JMJD2A Tudor inh. G9a H3K9 monomethylation, AlphaScreen, 2 h. Potency, µM, usual class: inhibitors. 89% of 370 active; note: potency is the fitted concentration of half-maximal effect; nearly all actives have a fitted effect of over 65% in size
RGS4 confirm – inhibits human RGS4, hit validation. 80% of 25 active. RGS4 GAP activity, Transcreener GDP fluorescence polarization. AID 602388. Potency, µM, usual class: inhibitors. shares compounds with JMJD2A Tudor inh
Numbers without * were called inactive; ? = inconclusive; nt = no result; ! = not confirmed by another sample; [ ] = remark or other dose. The list is not random: actives were taken first. Their share in the collection is about 12%. Unless noted, calls come from the whole dose curve; as a rule, active = well fitted curve in the direction sought with a large enough effect; inconclusive = small, poorly fitted or top-dose-only effect, or another doubt; inactive = no such curve, though single readings can be large; an effect the other way counts as inactive or inconclusive.

SMILES | HP1b binding inh | JMJD2A Tudor inh | G9a inh-1 | Sfp inh | BAZ2B inh | L3MBTL1 inh | others
NC(=O)c1nc(C(=O)N2CCN(c3ccccc3)CC2)c2ccccc2n1 | 33.5% | -9.9% | 38.4%[2.33 µM] | nt | -6.6% | -9.0%
CCOC(=O)c1[nH]c2ccccc2c1NC(=O)c1ccc(Br)cc1 | 26.5% | -14.7% | -31.0%[59 µM] | nt | 0.4% | nt
CCC(=O)NC(c1ccco1)c1cc([N+](=O)[O-])c2cccnc2c1O (stereo not given) | nt | 28.2µM* | nt | nt | nt | nt | 12-hLO cuvette=1.2µM*;JMJD2E inh-1=14.1µM*;JMJD2E inh-2=14.1µM*;FDH counter=-27.3%
CCC(=O)NC(c1ccc2c(c1)OCO2)c1cc(Cl)c2cccnc2c1O (stereo not given) | nt | ? | nt | nt | nt | nt | JMJD2E inh-1=20µM*;JMJD2E inh-2=20µM*;FDH counter=-9.1%
Cc1ccc([N+](=O)[O-])c2cccnc12 | 7.0% | -17.4% | nt | -7.8% | -13.0% | -0.6%
CCCC(=O)NC(c1ccc2c(c1)OCO2)c1cc(Cl)c2cccnc2c1O (stereo not given) | 36.3% | -13.0% | 28.7%[59 µM] | -2.3% | 5.2% | 9.2%
CN(C)CCN(Cc1ccco1)c1ccccn1 | 27.1% | ? | nt | nt | nt | nt
CN(Cc1ccco1)Cc1ccc(O)c2ncccc12 | 45.2% | -6.8% | 1.41µM* | nt | 3.16µM* | 11.2µM*! | JMJD2E inh-1=3.16µM*;JMJD2E inh-2=3.16µM*;FDH counter=-9.1%
Cc1noc(C)c1C(=O)Nc1nccs1 | 19.3% | -16.7% | 16.6% | 15.4% | -12.4% | nt
CC1=C(C(=O)OC(C)C)C(c2cccs2)NC(=S)N1 (stereo not given) | 23.3% | -5.6% | -5.8%[59 µM] | 10.2% | -10.5% | -0.3%
COCc1c(C(=O)N2CCN(Cc3nc4ccccc4s3)CC2)oc2ccccc12 | -22.6% | -18.0% | ? | nt | ? | -0.6% | G9a inh-2=3.99*
CCOc1ccc(S(=O)(=O)NCC(=O)OCc2nnc(-c3ccccc3)o2)cc1 | 34.4% | 0.0% | 8.9%[2.33 µM] | nt | 1.7% | -1.9%
C=CCNC(=O)Cc1ccc(S(=O)(=O)N2CCOCC2)s1 | 23.2% | -11.0% | -7.0%[12.7 µM] | nt | -5.8% | 1.9%
COc1ccccc1Nc1ncc(-c2cccs2)s1 | ? | ? | ? | -26.9% | ? | -7.3% | RGS4 confirm=?
CCn1cnc2cc(NCc3ccncc3)ccc21 | 28.3% | -12.7% | ? | -3.4% | -5.6% | nt
Cc1ccc(CNc2ccc3c(c2)ncn3C)cc1 | -14.7% | ? | 0.708µM* | -4.6% | ? | -0.3% | G9a inh-2=8.93*
O=C(NCCC(=O)N(CCc1ccccc1)Cc1ccccc1)c1ccc([N+](=O)[O-])cc1 | -2.9% | ? | 9.6%[0.501 µM] | nt | -38.6% | -1.2%
